Laboratory results: PubChem BioAssay (NCI)
About 83,000 compounds went through this panel and 20% of them were active in at least one assay; those are over-represented in the sample as a whole.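 48-hour exposure, single concentration, 96-well plates; percent growth endpoint where 0 means no net growth. Active: below 10.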 The source made the active and inactive calls.

Test system: MDA-MB-468 breast
Experiment: NCI-60 one-dose screen, 48 h (100 = growth as untreated, 0 = no growth, -100 = all killed)
Conditions: 10 µM unless noted

Structure (SMILES) | growth
COC(=O)CNS(=O)(=O)c1ccc2c(c1)Cc1cc(S(=O)(=O)NCC(=O)OC)ccc1-2 | 84.9% (inactive)
CCCCCc1ccc(S(=O)(=O)Nc2cc(-c3csc(N)n3)ccc2OC)cc1 | 78.7% (inactive)
CCCCNC(=O)c1cc([N+](=O)[O-])cc(C2CCCCC2)c1O | -1.64% (active)
CCCCc1ccc(C(O)(CCN2CC3CCC(CC3)C2)c2ccccc2)cc1 (centres undefined) | 97.4% (inactive)
CN(C)CCn1c(=O)c2c3cc4c(cc3n(CCN(C)C)c2c2ccc(Cl)cc21)OCO4 | 41% (inactive)
COc1ccc(-c2c(C(N)=O)c(N)n(Cc3nc4ccccc4[nH]3)c(=O)c2C#N)c(OC)c1 | 99.2% (inactive)
COC(=O)c1ccc(C2Nc3ccc(S(=O)(=O)Nc4ccc(C)c(C)c4)cc3C3OCCC23)cc1 (centres undefined) | 54.7% (inactive)
O=C1CSC(=S)N1/N=C/c1ccc(Cl)s1 | 105% (inactive)
CN(C)CCN1C(=O)c2cccc3c(N)ccc(c23)C1=O | 38.7% (inactive)
O=C(Cn1c[n+](CC(=O)c2ccc([N+](=O)[O-])cc2)c2ccccc21)Nc1cccc2cccnc12 | 9.02% (active)
CC(=O)c1ccc2c(c1)CCc1ccccc1-2 | 94.9% (inactive)
CCC(CCC(C)C1CCC2C3CC=C4CC(O)CCC4(C)C3CCC12C)C(C)C (centres undefined) (tested in a mixture with another compound) | 114% (inactive)
Cc1cc(C(=O)CCCC(=O)c2cc(C)c(O)c(C)c2)cc(C)c1O | -3.17% (active)
CCN1CCN(C(=O)[C@]23CC[C@@H](C)[C@H](C)[C@@H]2C2=CC[C@@H]4[C@@]5(C)C/C(=C/c6cccnc6)C(=O)C(C)(C)[C@@H]5CC[C@@]4(C)[C@]2(C)CC3)CC1 | 16.4% (inactive)
